# Rows were chosen to be rich in hits. Some 18% of all compounds tested hit in one or more screens of this group.
# Six1-Eya2 blk = inhibitors of human Six1/Eya2 interaction; AlphaScreen GST-Six1/His-Eya2 binding, biochemical; active compounds read low; 360,000 compounds, 0.56% hits; activity change, % (no concentration beside the values); Q15475+O00167; AID 651725; in the data active means activity change below about -65%; inconclusive means mostly about -30% to -63%
#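 GST-Six1 + His-Eya2 (5X stock: 250/500 nM); Tris pH 8.0, 300 mM NaCl, 0.05% BSA, 0.02% Tween 20; GSH donor/Ni acceptor beads; 1 h 37 °C dark; AlphaScreen readout.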
# TDP1 inh = TDP1 (human) enzyme inhibition; AID 485290; Potency, µM (titrated, usually from 130 µM), without a hit: top-dose activity change, negative = inhibition, hits mostly inhibitors; recombinant TDP1, AlphaScreen DNA substrate cleavage; 350,000 compounds, 0.28% hits; Q9NUW8; further: potency means the concentration at half of the fitted maximal effect; nearly all actives have a fitted effect of over 40% in size
# Target sequence (Q9NUW8 whole entry, looked up): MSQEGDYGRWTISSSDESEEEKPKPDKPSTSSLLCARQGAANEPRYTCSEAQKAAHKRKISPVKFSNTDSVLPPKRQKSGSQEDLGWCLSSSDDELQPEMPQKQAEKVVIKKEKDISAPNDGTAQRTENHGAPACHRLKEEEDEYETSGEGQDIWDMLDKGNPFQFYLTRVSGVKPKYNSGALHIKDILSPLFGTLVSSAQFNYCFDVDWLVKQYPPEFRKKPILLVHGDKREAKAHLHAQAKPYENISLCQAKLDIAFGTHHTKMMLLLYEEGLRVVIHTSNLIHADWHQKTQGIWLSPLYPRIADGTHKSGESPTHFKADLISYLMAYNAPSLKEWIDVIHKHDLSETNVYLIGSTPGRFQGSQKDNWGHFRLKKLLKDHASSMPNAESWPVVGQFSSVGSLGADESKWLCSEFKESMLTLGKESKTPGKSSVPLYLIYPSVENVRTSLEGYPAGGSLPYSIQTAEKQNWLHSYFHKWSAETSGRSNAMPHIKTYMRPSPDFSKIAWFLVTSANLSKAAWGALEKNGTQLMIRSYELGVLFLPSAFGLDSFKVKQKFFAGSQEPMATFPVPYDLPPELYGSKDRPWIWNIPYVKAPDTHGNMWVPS
#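 Steps: enzyme plus compound, 15 min RT; add biotin/phosphotyrosine-FITC oligonucleotide (15 nM final), react 5 min; add donor/acceptor beads (10 ug/ml final), 10 min; read AlphaScreen. Tdp1 at 1 nM final.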
# TDP1 cell CPT = DT40-hTDP1 cell growth loss with CPT | 420,000 compounds, 12% hits | AID 686979 | chicken DT40 Tdp1-/-;hTDP1 cells + 20 nM CPT, ATP luminescence, 48 h | Potency, µM (titrated, usually from 46.2 µM), for inactives: at the highest dose activity change, negative = growth inhibition, usual class: inhibitors; further: potency means the concentration at half of the fitted maximal effect; nearly all actives have a fitted effect of over 55% in size
#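 Chicken DT40 Tdp1-/- cells complemented with human TDP1, 400 cells/well, exposed to compounds plus 20 nM camptothecin for at least 48 h at 37 C; viability read as ATP content by CellTiter-Glo luminescence.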
# CtBP-E1A inh = blocks the CtBP interaction with E1A; AlphaScreen GST-E1A/His-CtBP binding, 1536-well; active compounds read low; activity change, % (test concentration not listed); 340,000 compounds, 0.49% hits; AID 651724; in the data active means activity change below about -65%; inconclusive means mostly about -30% to -63%
#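 Steps: dispense buffer (Tris pH 8.0, NaCl 300 mM, TCEP 1 mM, BSA, Tween 20); add 5X protein mix (GST-E1A, His-CtBP, 125 nM each); pin 23 nL compound; 2 h at 37 °C, dark; add 5X beads (50 ug/mL); 1 h; read.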
# IL-1B inflam inh = inhibitors of inflammasome signaling (IL-1 beta secretion). THP-1 LPS/ATP IL-1B secretion, AlphaLISA, 16 h; active compounds read low. activity change, % at 57.5 µM. 360,000 compounds, 4.7% hits. AID 743279; in the data active means activity change below about -50%; inconclusive means mostly about -30% to -49%
#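 Secreted IL-1B measured by AlphaLISA bead assay after 16 h compound exposure of THP-1 cells; compounds (final up to 57.5 uM) added 1 h before LPS (250 ng/mL) and ATP (1.25 mM) stimulation; lower signal means less secretion.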
# TDP1 cell noCPT = qHTS for Inhibitors of human tyrosyl-DNA phosphodiesterase 1 (TDP1): qHTS in cells in absence of CPT | DT40 Tdp1-/- hTDP1 cells, no CPT, ATP luminescence, 48 h | Potency, µM (top dose mostly 46.2 µM), for the others: at the highest dose activity change, negative = growth inhibition, most hits filed as inhibitors | 420,000 compounds, 15% hits | AID 686978, 2013; further: potency means the concentration at half of the fitted maximal effect; nearly all actives have a fitted effect of over 55% in size
#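 Growth of hTDP1-complemented DT40 Tdp1-knockout cells is measured by ATP luminescence after at least 48 hr compound exposure at 37 °C, with DMSO substituting for the 20 nM CPT used in the parallel screen.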
# An asterisk follows results filed as active; ? = inconclusive; . = no result shown; [ ] = remark or other dose. Unless noted, the call rests on the fitted dose curve; in most records, active means well fitted curve in the direction sought with a large enough effect; inconclusive means small, poorly fitted or top-dose-only effect, or another doubt; inactive means no such curve, though single readings can be large; an effect the other way counts as inactive or inconclusive. On the % scale 0 is the no-effect control and ±100 the full control effect.
SMILES,Six1-Eya2 blk,TDP1 inh,TDP1 cell CPT,CtBP-E1A inh,IL-1B inflam inh,TDP1 cell noCPT
COc1ccccc1N(CN1CCCC1=O)C(=O)c1c(F)cccc1Cl,0.7,1.1%,20.6µM*,5.6,10.8,10.3µM*
O=C(NCc1ccco1)c1c(Cl)cccc1Cl,12.2,.,-4.2%,-20.4,-19.3,-9.1%
CC1CCC(C(C)C)C(OC(=O)CSc2nccc(=O)[nH]2)C1 (stereo not drawn),1.8,-3.0%,?,2.3,-5.7,-26.8%
O=C(O)CCNC(=O)/C(=C/c1ccco1)NC(=O)c1ccco1,-2.3,.,0.7%,.,1.7,-1.9%
Cc1ccc(Cl)cc1Nc1nn2c(=O)c3ccc(C(=O)NC(C)c4ccccc4)cc3nc2s1 (stereo not drawn),.,2.8%,6.51µM*,.,.,3.26µM*
O=C(O)C1C2C=CC(C2)C1C(=O)NCc1cccs1 (stereo not drawn),-0.5,44.7µM*,4.4%,0.0,13.6,-12.1%
COCCn1c(C)cc2c(c1=O)C(c1ccco1)C(C#N)=C(N)O2 (stereo not drawn),-1.2,0.5%,-21.6%,7.6,-16.6,-11.6%
O=C(CCS(=O)(=O)c1ccc(Cl)cc1)Nc1ccc(N2CCOCC2)cc1,-5.8,0.0%,20.6µM*,8.2,25.2,14.6µM*
CCc1ccc(Nc2n[n+](C)c(-c3ccncc3)s2)cc1,-5.8,.,16.4µM*,-6.2,36.7,25.9µM*
CCCCN(C)C(=O)Cn1cnc2sc(C)c(S(=O)(=O)N3CCN(c4ccccc4OC)CC3)c2c1=O,2.1,6.1%,23.1µM*,8.6,10.7,23.1µM*
CC1(C(=O)NCC(F)(F)F)CCN1C(=O)Cc1ccc(-c2ccccc2)cc1 (stereo not drawn),8.6,.,14.6µM*,8.1,6.0,?
COc1ccc(Cc2nnc(SCC(=O)N3CCCC3)o2)cc1,8.1,5.6%,1.1%,4.8,-10.5,9.5%
CCN(CC)S(=O)(=O)c1ccc(C(=O)NCC(c2cccs2)N2CCOCC2)cc1 (stereo not drawn),0.6,4.1%,?,3.2,-1.5,-15.1%
O=C(NCc1cccnc1)C1CCN(S(=O)(=O)N2CCC3(CC2)OCCO3)CC1,4.1,5.9%,12.2%,12.7,22.9,-3.7%
Cc1ccc(/C(N)=N/OC(=O)c2ccc3c(c2)OCO3)cc1,-24.0,5.3%,-10.7%,-0.3,-0.5,?
Cc1cccc(NS(=O)(=O)c2cccc(C(=O)N3CCCC3)c2)c1,13.6,1.2%,-0.4%,-17.9,-5.5,?
O=C(O)C(Cc1c[nH]c2ccccc12)NS(=O)(=O)c1ccc(F)cc1 (stereo not drawn),-10.9,.,-10.8%,4.9,24.6,3.6%
CCc1c(C)nc2ncnn2c1N1CCCC(C(=O)NCc2ccco2)C1 (stereo not drawn),1.5,7.1%,?,-1.9,7.1,?
O=C(O)C1C2C=CC(C2)C1C(=O)NCCC1=CCCCC1 (stereo not drawn),8.8,2.0%,4.8%,6.8,0.0,-7.3%
CCOC(=O)c1cnc2ccc(OCC)cc2c1NCc1ccccc1,45.7,4.7%,5.8µM*,37.4,?,6.51µM*
CC(C)c1ccccc1NC(=O)Nc1nc(C(N)Cc2ccc(C(F)(F)F)cc2)cs1 (stereo not drawn),-3.6,.,13µM*,1.7,-18.3,23.1µM*
COc1ccc(CCN(Cc2cc3cc(C)c(C)cc3nc2Cl)C(=O)C2CC2)cc1,3.2,1.0%,25.9µM*,3.0,33.1,20.6µM*
COCc1[nH]nc2c1C(c1ccsc1)C(C#N)=C(N)O2 (stereo not drawn),5.1,2.1%,?,4.7,-21.2,-24.1%
CCCCn1cc(S(=O)(=O)c2ccccc2)c(=O)c2cc(F)c(N3CCN(CCC)CC3)cc21,.,5.0%,?,.,.,20.6µM*
O=c1c2ccccc2oc2nc(-c3ccco3)n(Cc3ccccc3)c(=O)c12,-2.5,3.8%,?,-11.0,11.4,20.6µM*
SMILES,Six1-Eya2 blk,TDP1 inh,TDP1 cell CPT,CtBP-E1A inh,IL-1B inflam inh,TDP1 cell noCPT
Nc1ccccc1N=Nc1ccccc1N,?,.,?,-78.6*,-6.0,-27.9%
CC(Oc1ccc(Cl)cc1)C(=O)NNC(=S)NC(=O)c1ccco1 (stereo not drawn),-24.0,8.9%,?,-2.1,72.9,16.4µM*
O=C(O)c1ccc(/C=N/NC(=O)C(O)(c2ccccc2)c2ccccc2)cc1,10.6,4.4%,-1.6%,-9.4,-8.4,-7.6%
COC(=O)c1cc(OC)c(OC)cc1NC(=O)c1ccc(Br)o1,-11.7,.,-1.2%,-15.2,?,-26.7%
CCc1nc2ccc(C(=O)Nc3cc(-c4ccccc4)ccc3OC)cn2c1N(CC)CCN(C)C,-15.4,.,16.4µM*,-5.0,-14.1,18.4µM*
COc1cccc(/C(C#N)=C/c2c(-c3ccc(Cl)cc3)nc3c(C)cccn23)c1,-25.7,8.2%,20.6µM*,?,-65.4*,18.4µM*
CCCCn1c(N)c(N(C)C(=O)c2cccc(-n3cnnn3)c2)c(=O)[nH]c1=O,9.9,-3.2%,3.8%,0.5,-1.0,13.9%
Cc1ccc(NC(=O)Cn2nnc3sc(-c4ccccc4)cc3c2=O)cc1Cl,.,4.7%,-8.5%,.,.,-2.1%
Fc1cc(Br)ccc1Nc1c2c(nc3nc(-c4cccs4)nn13)CCCC2,.,6.5%,20.6µM*,.,.,18.4µM*
COc1cc(NC(=O)CSc2nc(-c3cccs3)cc(C(F)(F)F)n2)cc(OC)c1OC,.,3.2%,20.6µM*,.,.,?
CCOc1ccc(-n2c(SCC(=O)Nc3ccc(Br)cc3)nc3n[nH]c(C)c3c2=N)cc1,1.9,3.7%,13µM*,-6.4,-1.1,7.31µM*
O=C(Cn1nc(C(=O)O)c2ccccc2c1=O)Nc1ccc2c(c1)OCO2,2.2,-2.6%,-0.1%,-1.0,7.2,7.6%
CN(CC(=O)Nc1ccccc1Br)C(=O)c1ccccc1OCc1ccccc1Cl,0.4,.,?,-2.3,-82.2*,18.4µM*
COc1ccc(C2CC(c3ccccc3)=NN2C(=O)c2ccc(F)cc2)cc1 (stereo not drawn),1.9,.,?,4.3,-64.4*,29.1µM*
CS(=O)(=O)Cc1ccc(C(=O)NCC2(N3CCCCC3)CCCCC2)cc1,2.9,9.5%,-0.2%,15.7,-5.1,-16.2%
CCN(CC(=O)Nc1ccc(C)c(F)c1)CC(=O)NC(C)C,6.0,1.3%,-1.2%,-9.1,-3.8,-25.8%
CNC(=O)Nc1cccc(-c2ccnc(C)n2)c1,4.0,2.7%,7.3%,2.2,33.8,-7.7%
CC(Oc1cccc(Cl)c1)C(=O)Nc1cc(S(=O)(=O)N2CCOCC2)ccc1N1CCCCC1 (stereo not drawn),-10.6,-5.7%,?,-10.1,25.3,20.6µM*

# Compound activity as filed in PubChem BioAssay.
